# Bioassay records deposited in PubChem by National Center for Advancing Translational Sciences (NCATS).
# LmPK inh: LmPK (Leishmania mexicana) enzyme inhibition; Q27686; purified LmPK, Kinase-Glo ATP luminescence, 1 h; Potency, µM (titrated, usually from 57.5 µM), without a hit: at the highest dose activity change, negative = inhibition, actives largely listed as inhibitors; actives 0.37% (n = 290,000); AID 1721; also: potency is read from the fitted curve at half-maximal effect; % is scaled to controls: 0 for no effect and ±100 for the full control effect
# Target sequence (Q27686 whole entry, looked up): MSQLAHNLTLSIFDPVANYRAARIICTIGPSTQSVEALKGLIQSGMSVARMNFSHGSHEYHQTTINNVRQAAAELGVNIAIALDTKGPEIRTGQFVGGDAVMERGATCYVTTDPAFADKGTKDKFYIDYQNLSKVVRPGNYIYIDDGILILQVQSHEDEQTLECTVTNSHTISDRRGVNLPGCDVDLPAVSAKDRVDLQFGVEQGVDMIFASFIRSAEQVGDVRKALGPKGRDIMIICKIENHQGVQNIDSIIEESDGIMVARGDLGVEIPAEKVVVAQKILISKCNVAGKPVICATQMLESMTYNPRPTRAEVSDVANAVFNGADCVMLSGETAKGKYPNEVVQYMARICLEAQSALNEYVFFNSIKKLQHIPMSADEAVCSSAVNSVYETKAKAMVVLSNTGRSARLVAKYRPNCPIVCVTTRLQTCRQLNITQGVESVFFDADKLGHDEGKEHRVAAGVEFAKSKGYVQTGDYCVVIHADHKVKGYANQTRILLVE
#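 Screened at intermediate enzyme activity to detect both inhibitors and activators: LmPK at 0.1 nM, with a 0.5 nM enzyme column as activation reference. PEP 0.5 mM, ADP 0.1 mM; ATP detected by luminescence after 1 h.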
# Shiga toxin inh: inhibitors of Shiga toxin in Vero cells; Vero cells, Shiga toxin protein synthesis inhibition reporter; inhibition, % at 38.7 µM; actives 9.2% (n = 290,000); AID 2315; in the data active = inhibition mostly above about 28%, no sharp cut-off; inactive = mostly below about 43%; also: 0% is about no effect
# Cycloheximide cs: counter-screen hit for Shiga toxin inhibitors, cycloheximide; cell reporter, cycloheximide protein synthesis inhibition counterscreen; max response, %; actives 12% (n = 300,000); AID 2314; in the data active = max response mostly above about 13%, no sharp cut-off; inactive = mostly below about 14%; also: read at 38.3 µM for the half of the compounds with a filed dose; 0% is about no effect
# Pf growth 96h: P. falciparum growth inhibition at 96 hour, primary screen for plastid delayed-death inhibitors; P. falciparum luciferase reporter growth, 96 h; Potency, µM (doses to about 28.7 µM), for inactives: at the highest dose activity change, negative = inhibition, actives largely listed as inhibitors; actives 6.9% (n = 320,000); AID 504834; also: potency is read from the fitted curve at half-maximal effect; % is scaled to controls: 0 for no effect and ±100 for the full control effect
#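 Erythrocytes infected with luciferase-expressing P. falciparum were dispensed at 2% hematocrit and 0.05% parasitemia (final), then incubated with compounds 96 hours at 37 C in 5% CO2. Luminescence after detection reagent addition reported growth.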
# Pf growth 48h: inhibits P. falciparum growth in the first generation, 48 h | P. falciparum luciferase growth in erythrocytes, 48 h | Potency, µM (highest dose often 28.7 µM), without a hit: at the highest dose activity change, negative = inhibition, hits mostly inhibitors | actives 5.9% (n = 310,000) | AID 504832; also: potency is read from the fitted curve at half-maximal effect; % is scaled to controls: 0 for no effect and ±100 for the full control effect
#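 Cell-based growth assay: transgenic P. falciparum expressing firefly luciferase, cultured in red cells within RPMI 1640 containing 0.5% w/v Albumax, 24 mM bicarbonate and gentamycin. A drop in luciferase activity indicates inhibition.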
# Active calls of the source: *; ? = inconclusive; · = no result given; [ ] = another dose, or the depositor's remark. Most compounds without a hit are left out; they make up all but 22% or so of the library. Unless noted, calls follow the shape of the dose curve; as a rule, active = well fitted inhibition curve with a large enough effect; inconclusive = small, poorly fitted or top-dose-only effect, or another doubt; inactive = no such curve, though single readings can be large or run the other way.
SMILES,LmPK inh,Shiga toxin inh,Cycloheximide cs,Pf growth 96h,Pf growth 48h
COc1cc2nc(CN3CCN(S(=O)(=O)c4ccc(C)c(C)c4)CC3)[nH]c(=O)c2cc1OC,-7%,-13,-2,?,9.3µM*
Clc1ccc(-c2nnc3cccc(Cl)n23)c(Cl)c1,-5%,-13,-3,?,-17%
O=C(N/N=C/c1ccc([N+](=O)[O-])cc1)c1ccc2nc[nH]c2c1,0%,20,2,?,?
c1ccc2sc(NC3=NCN(CCN4CCOCC4)CN3)nc2c1,2%,13,2,23%,17%
CCOC(=O)Nc1ccc2c(c1)N(C(=O)CN)c1ccccc1CC2,-2%,-4,-1,?,12µM*
Cc1ccc(/C=N/NC(=O)c2cccc3ccccc23)o1,-13%,6,-9,6%,12%
CSc1nsc(SCC(=O)Nc2ccccn2)n1,1%,42*,23*,30%,60%
O=C(O)/C=C\C(=O)NCc1cccnc1,8%,-15,-3,2.6µM*,19%
Cc1nc(N)ncc1-c1ccc2c(c1)OCO2,-3%,23,13,36%,·
Cc1ccc(C(=O)NCC(=O)OCC(=O)c2ccc(Br)s2)cc1,·,·,·,35%,-9%
CCCNC(=O)COC(=O)c1c2c(nc3ccccc13)CCC2,1%,-4,-4,?,?
COC(=O)Nc1ccc(Cl)c(Cl)c1,·,7,16,·,·
CCOC(=O)c1cnc(-n2nc(C)cc2C)nc1NC1CCCC1,1%,-9,-1,?,1.5µM*
CCCNC(=O)N1CCN(S(=O)(=O)c2ccc3c(c2)OCCO3)CC1,·,·,·,-19%,?
Cc1ccc(C)c(OCc2cc(C(=O)N(C)Cc3ccccn3)no2)c1,5%,49*,29*,?,15%
COCCN(C(=O)Cc1cccs1)C(C(=O)NCc1ccc(OC)cc1)c1ccc(C(C)C)cc1 (configuration not stated),0%,31,-2,2.9µM*,2.1µM*
O=C(c1cc(-c2ccccc2)on1)N1CCc2ccccc2C1,0%,-6,-1,?,26%
OC1(c2cccc(C(F)(F)F)c2)CCN(c2ccc(-c3ccccc3)nn2)CC1,-2%,67*,38*,3.7µM*,118%
O=C(Nc1ccc(Cl)cc1Cl)C1=Cc2ccccc2OC1,-1%,68*,54*,134%,·
Cn1cnnc1SCCNS(=O)(=O)c1cccc([N+](=O)[O-])c1,6%,-2,-2,-16%,11%
CCOC(=O)C1CCCN(C(=O)c2cccs2)C1 (configuration not stated),1%,-2,0,·,-3%
CN(CC(=O)NCc1ccc(F)cc1)CC(=O)Nc1ccc(Cl)c(C(F)(F)F)c1,3%,-6,2,-7%,8%
COc1cc2c(cc1OC)CN(c1ccc3ccccc3n1)CC2,-3%,88*,42*,?,12µM*
Cc1ccccc1OCCCC(=O)Nc1nccs1,-4%,-8,-1,-5%,·
Cc1[nH]c2ccc(C(=O)Nc3ccncc3)cc2c1C,1%,50*,23*,12µM*,?
SMILES,LmPK inh,Shiga toxin inh,Cycloheximide cs,Pf growth 96h,Pf growth 48h
COc1cc(C2Nc3ccccc3C(=O)N2c2ccccc2OC)ccc1O (configuration not stated),-2%,18,6,?,-2%
CCOC(=O)C1=C(C)N(c2ccccc2)C(=O)NC1c1cccc([N+](=O)[O-])c1 (configuration not stated),0%,-12,-3,?,?
COc1ccc(Nc2cc(C)nc(N3CCOCC3)n2)cc1,-2%,36,12,11%,51%
O=C(N/N=C/c1ccc([N+](=O)[O-])cc1)c1[nH]ncc1Br,?,82*,47*,-5%,384%
O=C1CCCC(O)=C1C=Nc1ccc(O)cc1,-3%,32,13,0%,66%
COc1cc(CNCCc2c[nH]c3ccccc23)cc(Cl)c1OCC(N)=O,8%,-8,1,-13%,?
CCCOC1CCCN(C(=O)c2cc(COc3ccc(F)c(F)c3)on2)C1 (configuration not stated),2%,109*,44*,?,-1%
C/C(=N\Nc1ccc(Cl)c(Cl)c1)c1ccc(-n2ccnc2)cc1,-2%,21,10,4.7µM*,12µM*
Cc1cc2c(s1)c1cnn(Cc3c(F)cccc3F)c(=O)c1n2C,·,3,-1,·,·
O=C1C=C(NCc2ccco2)CC(c2ccc(Cl)cc2)C1 (configuration not stated),4%,-11,-2,-12%,-12%
O=P(c1ccccc1)(c1ccccc1)c1cc(S(=O)(=O)O)ccc1O,0%,15,-3,11%,-14%
CC(C)(C)c1ccc(/C=C/C(=O)N2CCc3ccccc3C2)cc1,-3%,-7,-1,0.74µM*,0.93µM*
O=C(COC(=O)c1ccncc1)Nc1cc(Cl)c(Cl)cc1Cl,3%,-7,-2,58%,38%
Cc1nn(C)cc1CN1CCCC(C(=O)c2ccc(-c3ccccc3)cc2)C1 (configuration not stated),6%,-1,-4,82%[1.15 µM],-11%
COc1ccccc1NS(=O)(=O)c1cc2c3c(c1)CC(=O)N3CCC2,-2%,-2,9,58%,9.3µM*
CC(C)n1cnc2c(NCc3ccccc3)cc(Cc3ccc(F)cc3)cc21,·,·,·,6.6µM*,10µM*
Cc1cc2cc(CCNC(=O)c3cccs3)c(=O)[nH]c2cc1C,1%,54*,31*,-15%,70%
CC1CCc2c(C(=O)Nc3ccccn3)csc2C1 (configuration not stated),2%,70*,47*,100%,182%
CCOC(=O)c1sc2nc(N3CCOCC3)c3c(c2c1N)CCCC3,1%,-10,-3,1µM*,28%
COc1ccccc1C(=O)NC(=O)CSc1nnc(N)s1,·,·,·,-27%,-3%
CCOc1[nH]n(-c2ccccc2)c(=O)c1C=Nc1ccccc1,0%,22,5,3.7µM*,-1%
